# PrPC TRFRET: cell surface PrPC inhibition, primary TR-FRET screen; P04156; TR-FRET read-out; inhibition, % at 13.8 µM; 370,000 compounds, 0.43% hits; AID 720596; in the data active = inhibition above about 24%; also: 0% = median of the test wells and 100% = reference compound wells
# MazF activator: increases E. coli MazEF RNase cleavage of RNA. P0AE70. FAM/BHQ RNA-DNA oligo cleavage fluorescence, 5 h. activation, % at 20 µM. 350,000 compounds, 0.32% hits; in the data active = activation above about 50%
# VHR inh abs: DUSP3 (human) phosphatase inhibition; P51452; recombinant VHR phosphatase, pNPP absorbance; inhibition, % at 13.3 µM; 290,000 compounds, 0.52% hits; AID 1654; in the data active = inhibition above about 50%
# PrP 5UTR inh: inhibition of PrP 5' UTR reporter expression. 340,000 compounds, 0.35% hits. inhibition, % (concentration not given with the values). cell-based PrP 5' UTR mRNA reporter, plate reader; in the data active = inhibition above about 52%; also: 0 = median of the neutral control wells
# BJeLR lethal: kills HRASV12-expressing BJeLR cells | 300,000 compounds, 0.17% hits | inhibition, % (no concentration beside the values) | BJeLR (HRASV12) viability, CellTiter-Glo ATP luminescence, 48 h; in the data active = inhibition above about 50%; inconclusive = no clear call, values can overlap the other calls
# PfHsp40 rescue: compounds rescuing yeast from Plasmodium falciparum HSP40 toxicity; S. cerevisiae expressing PfHsp40, growth rescue, ATP luminescence; growth rescue, % at 12.5 µM; 340,000 compounds, 0.68% hits; in the data active = growth rescue above about 28%, passing the limit was not always enough; inconclusive = no clear call, values can overlap the other calls;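 also: yeast W303a lacking pdr1 and pdr3 grown in galactose medium; growth measured after three days at 30 °C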
# PrPC TRFRET cf: cell surface PrPC inhibition, TR-FRET confirmation | shares compounds with PrPC TRFRET | AID 743200 | 1,500 compounds, 65% hits | cell surface PrPC level | inhibition, % at 13.8 µM; in the data active = inhibition above about 25%
# LD9 tox: LD9 cell cytotoxicity, PrPc inhibitor counter-screen | shares compounds with PrPC TRFRET | 1,500 compounds, 29% hits | inhibition, % at 13.8 µM | AID 743201 | LD9 cells cytotoxicity, luminescence viability; in the data active = inhibition above about 9.5%
# * = called active by the depositor; ? = inconclusive; . = not tested or not shown. Shown are actives, neighbours in structure and some others; about 2.1% of the full set was active somewhere.
SMILES,PrPC TRFRET,MazF activator,VHR inh abs,PrP 5UTR inh,BJeLR lethal,PfHsp40 rescue,PrPC TRFRET cf,LD9 tox
Cc1cc(-c2cccc(Br)c2)c(C#N)c(N)n1,44*,8,11,-2,.,1,42*,1
CC1(C(=O)NC2CCCCCC2)CCN1C(=O)Cc1ccc(-c2ccccc2)cc1 (configuration not stated),4,.,.,.,.,.,.,.
COc1ccc(/C=C/C(=O)NCCN2CCOCC2)cc1OC,5,4,9,-10,-3,-1,.,.
Cc1onc(-c2ccccc2Cl)c1C(=O)Nc1nnc(-c2ccc(Br)cc2)s1,26*,-34,15,-11,3,2,41*,-5
CCCNC(=O)c1onc(CSc2ccc(F)c(F)c2)c1C(=O)NCCC,9,5,.,.,-14,.,.,.
Cc1ccc2c(c1)CO[C@@]21O[C@H](CCO)C[C@H](O)[C@H]1O,3,9,.,.,.,.,.,.
CC(=O)N1c2ccc(S(=O)(=O)N3CCCC(C(=O)Nc4ccc(F)cc4)C3)cc2CC1C (configuration not stated),35*,2,-10,-2,14,0,39*,16*
Cc1cccc(C)c1OCC(=O)NNC(=O)CCNC(=O)c1ccco1,7,0,.,-15,-2,-1,.,.
CC(=O)Nc1ccc(S(=O)(=O)NCc2ccc3c(c2)cc(C)n3C)cc1,35*,-2,36,-9,4,1,11,3
O=C(O)CNc1nc(-c2ccccc2)nc2c1oc1ccccc12,5,0,13,-11,6,0,.,.
Cc1c(Br)c(=O)oc2cc(OCC(=O)N3C[C@H]4C[C@@H](C3)c3cccc(=O)n3C4)ccc12,38*,1,8,-5,-2,0,55*,-3
N=c1c2c(-c3ccccc3)c(-c3ccccc3)n(Cc3ccco3)c2ncn1Cc1ccco1,-9,17,4,-8,15,3,.,.
O=C(Nc1ccc(OC(F)(F)F)cc1)Nc1nc2ncccn2c1-c1ccc(C(F)(F)F)cc1,4,.,.,.,.,.,.,.
COc1cc(C(=O)NNC(=O)CSc2nnc3ccccn23)cc(OC)c1OC,-4,5,.,-43,.,-1,.,.
Cc1ccc(C(C)C)c(OCc2ccc(C(=O)N/N=C/c3ccc(O)cc3O)cc2)c1,38*,4,-5,35,35,1,43*,17*
CC(=O)N1CCOc2ccc(S(=O)(=O)N3CCCC(C)C3)cc21 (configuration not stated),-4,2,-6,-1,0,-2,.,.
C[C@@H]1CN([C@H](C)CO)S(=O)(=O)c2ccc(C#Cc3ccccc3)cc2O[C@H]1CN(C)C(=O)Nc1ccc2c(c1)OCO2,-3,-13,.,.,.,.,.,.
Cc1ccc(SC2=C[C@@]3(O)CC[C@@H](O)[C@@](Sc4ccc(C)cc4)(C2=O)[C@H]3O)cc1,27*,.,.,.,.,.,20,-9
C1CCN(c2nc(N3CCCC3)nc(N3CCNCC3)n2)C1,.,.,8,.,2,.,.,.
O=C1C(Cl)=C(Nc2ccc3cn[nH]c3c2)C(=O)c2ccccc21,71*,16,15,.,87*,-1,22,98*
Cn1c(N)c(C(=O)CSc2nnc(C3CC3)n2-c2ccccc2)c(=O)n(C)c1=O,5,-2,.,3,.,-1,.,.
Cc1cc(C(=O)CN2C(=O)c3ccccc3S2(=O)=O)c(C)n1-c1ccccc1,-3,0,14,57,-2,0,.,.
Cc1ccc(S(=O)(=O)NNC(=O)c2ccncc2)cc1[N+](=O)[O-],0,3,4,-26,1,1,.,.
Brc1ccc(-c2nnc3sc(CNC4CCCC4)cn23)cc1,46*,-21,-4,-13,-13,2,58*,-3
CCN(CC)C(=O)C1CCCc2c1[nH]c1ccc(Cl)cc21 (configuration not stated),26*,-6,-8,5,28,11,7,-7
SMILES,PrPC TRFRET,MazF activator,VHR inh abs,PrP 5UTR inh,BJeLR lethal,PfHsp40 rescue,PrPC TRFRET cf,LD9 tox
CN1C(=O)C(C)(C)c2cc(S(=O)(=O)N3CCCC(C(=O)NCc4ccc(F)cc4)C3)ccc21 (configuration not stated),29*,8,13,-27,10,0,40*,4
N#Cc1c(SC(C(=O)O)c2ccccc2)nc2c(c1-c1cccs1)CCCC2 (configuration not stated),52*,1,2,-7,-2,3,52*,-9
CCc1nc(SCC(=O)Nc2ccc(N(C)C)cc2)c2ccccc2n1,61*,1,2,-11,-6,1,81*,-6
CC1CN(C(=O)c2cc3cc([N+](=O)[O-])ccc3oc2=O)CC(C)O1 (configuration not stated),-13,9,12,-11,8,1,.,.
CN(C)S(=O)(=O)c1cccc(NC(=O)CSc2ncnc3ccccc23)c1,51*,-8,13,4,8,0,77*,-4
COC(=O)C1=C(C(=O)OC)C2OC1c1cc3ccccc3cc12,45*,3,.,-18,.,71*,17,98*
CCC(Sc1ncnc2sc(C)c(C)c12)C(=O)OC (configuration not stated),80*,-21,23,-18,-1,-2,106*,-2
Cn1c(CC(O)c2nc3ccccc3n2C)nc2ccccc21 (configuration not stated),-7,0,.,.,.,.,.,.
COC(=O)[C@]12C[C@H](CC(=O)NCc3ccccc3)C(=O)N(Cc3ccc(Cl)cc3Cl)C1=C[C@H](C1CCCC1)O[C@@H]2C,0,.,.,.,.,.,.,.
COC(=O)C1=C(C)N(CC(C)C)C(=S)NC1c1ccc(-c2ccccc2)cc1 (configuration not stated),25*,.,.,.,.,.,14,0
Cc1[nH]c2ccccc2c1/C=N/Nc1nc2ccccc2[nH]1,30*,27,-12,-32,-4,4,6,12*
Cc1ccc(S(=O)(=O)NCCCN2CCCC2)cc1,55*,-2,18,-31,10,1,-1,-10
CN1C(=O)C(C)(C)c2cc(S(=O)(=O)N3CCCC(C(=O)Nc4ccc(Cl)cc4)C3)ccc21 (configuration not stated),81*,9,21,-19,7,1,73*,4
CN1C2=NC(c3ccccc3)CC(=O)N2/C(=C\c2ccccc2)C1c1ccccc1C(F)(F)F (configuration not stated),2,.,.,.,.,.,.,.
CON(C)S(=O)(=O)c1cccc(C(=O)Nc2cccc(S(=O)(=O)NC3=NCCCCC3)c2)c1,11,1,.,-8,.,1,.,.
O=[N+]([O-])c1ccc(N2CCOCC2)c2c1no[n+]2[O-],29*,0,.,.,.,.,45*,98*
CCN1C(=O)[C@@H]2Cc3c([nH]c4ccccc34)C(c3cc(OC)c(OC)c(OC)c3)N2C1=S (some centres not stated),-6,-150,20,-10,-1,0,.,.
CC(=O)C[C@H](O)CC(=O)[C@H]1OC(=O)CCCCCc2ccccc21,0,0,.,-26,.,-1,.,.

# Source: PubChem (several laboratories)
